The source of these data is the OligoGym collection.
Further: reference of the scale not given here.

The target in one assay is C2orf57. The experiment in a line: pooled miR-30 sensor sort-seq; sequence = guide strand. Conditions: shRNA.
Take AACAACTGCACTCTTGTCTTTG: the sensor-assay potency score (higher = more potent) is -0.961.
In turn, TGACATCTTGTCTTTACCCAGG had a sensor-assay potency score (higher = more potent) of -0.635.
The same measure, in the same setting: the same measure for TAAAGCTTCAGCTTCAGGGTGT: 0.632; for AAAACCACTAGACTCTGACTTG: -0.273.

Another assay has as its target C2orf70. Described as above. Conditions: shRNA.
TTGTCTTGATAGTACTTCCGAT came in with a sensor-assay potency score (higher = more potent) of -0.575.
For TAGCAGTCTCTCTTTTTCCGCT, the sensor-assay potency score (higher = more potent) was -0.538.
On the same count and under the same terms, the same measure for TAGGTCTTCAGGTTCTCGGGGG: 0.319; for TTGGTGGAGAAGATGGTGGGGA: 0.218; for TAAAAGGTGCCACTTCTTCTTT: -0.951.
The same measure, in the same setting: in the case of TAGTCTTAAAAGGTGCCACTTC it was -0.307.
The same measure, in the same setting: in the case of TTGATAGTACTTCCGATGCTGC it was -0.858.
TACTTGAGGGTGGTGGTGCCGT showed a sensor-assay potency score (higher = more potent) of -0.758.
TAGAAATTCGTAAGCTCTGTGG registered a sensor-assay potency score (higher = more potent) of -0.326.
Same read-out and setting: in the case of TTCGTAAGCTCTGTGGAGCGAT it was -0.412; in that of TGTCTTGATAGTACTTCCGATG, -1.09.
Regarding TTGAACTCGGTCAGTAGGGTGC, the sensor-assay potency score (higher = more potent) is -0.0549.
